Most compounds without a hit are left out; they make up all but 21% or so of the library.
Pf growth 48h – Primary qHTS for delayed death inhibitors of the malarial parasite plastid, 48 hour incubation. P. falciparum luciferase growth in erythrocytes, 48 h. 310,000 compounds, 5.9% hits. AID 504832, 2011. Potency, µM (highest dose often 28.7 µM), inactives show top-dose activity change, negative = inhibition, hits mostly inhibitors; also: potency is read from the fitted curve at half-maximal effect; % is scaled to controls: 0 for no effect and ±100 for the full control effect
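Firefly luciferase activity from engineered P. falciparum reports growth; inhibitors lower the luminescent signal. Cultures contained 2% hematocrit erythrocytes at 0.1% final parasitemia.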
Shiga inhibitor – A qHTS for Small Molecule Inhibitors of Shiga Toxin. Vero cells, Shiga toxin protein synthesis inhibition reporter. inhibition, % at 38.7 µM. 290,000 compounds, 9.2% hits. AID 2315, 2010; in the data active = inhibition mostly above about 28%, no sharp cut-off; inactive = mostly below about 43%; also: 0% is about no effect
CHX counter – Cycloheximide Counterscreen for Small Molecule Inhibitors of Shiga Toxin; cell reporter, cycloheximide protein synthesis inhibition counterscreen; max response, %; 300,000 compounds, 12% hits; in the data active = max response mostly above about 13%, no sharp cut-off; inactive = mostly below about 14%; also: read at 38.3 µM for the half of the compounds with a filed dose; 0% is about no effect
Pf growth 96h – Primary qHTS for delayed death inhibitors of the malarial parasite plastid, 96 hour incubation. AID 504834, 2011. P. falciparum luciferase reporter growth, 96 h. 320,000 compounds, 6.9% hits. Potency, µM (series often up to 28.7 µM), inactives show top-dose activity change, negative = inhibition, actives largely listed as inhibitors; also: potency is read from the fitted curve at half-maximal effect; % is scaled to controls: 0 for no effect and ±100 for the full control effect
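Luminescence readout: decreased luciferase signal marks inhibited growth of reporter-expressing P. falciparum in infected red cells (2% hematocrit, 0.05% parasitemia final), exposed to compound two generations (96 h, 37 C, 5% CO2).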
An asterisk follows results filed as active; i = inactive; ? = inconclusive; . = no result given; + = active, no number; [ ] = another dose, or the depositor's remark. Unless noted, calls follow the shape of the dose curve; as a rule, active = well fitted inhibition curve with a large enough effect; inconclusive = small, poorly fitted or top-dose-only effect, or another doubt; inactive = no such curve, though single readings can be large or run the other way.

SMILES	Pf growth 48h	Shiga inhibitor	CHX counter	Pf growth 96h
CCc1ccc(N2CC(C(=O)Nc3ccc4c(c3)OCO4)CC2=O)cc1 (stereo not drawn)	-1%	.	.	12%
Clc1cccc(CNCCCSc2ncccn2)c1	3%	1	1	91%
O=C(/C=C/c1ccc2c(c1)OCO2)Nc1nc2ccc(F)cc2s1	81%	63*	22*	57%
COc1cc(CCC(=O)Nc2cnc3ccccc3c2)cc(OC)c1OC	?	-4	5	-29%
O=C(OCc1ccccc1)c1ccccc1	15%	.	.	1%
CC(=O)Nc1cccc(OC(=O)c2ccoc2C)c1	-3%	13	9.7*	5%
O=C(CSc1ccc(Cl)cc1)NNC(=O)c1ccncc1	12%	.	.	16%
COc1cc(OC)cc(C(=O)NC(C)CNc2ccc(Cl)cc2[N+](=O)[O-])c1 (stereo not drawn)	-13%	1	2	23%
O=C(/C=C/c1ccc2c(c1)OCO2)NC1CCCC1	-8%	.	27*	50%
COc1ccc(C(=O)NC(=S)N(C)C2CCCCC2)cc1Br	?	-8	-1	3.7µM*
O=C(CSc1nnc(NC(=O)C2CC(=O)N(c3ccccc3)C2)s1)NC1CCCC1 (stereo not drawn)	4%	-11	-5	0%
O=C(NCc1ccc(Cl)cc1)c1cccc(NC(=O)c2ccccc2)c1	1%	-14	0	?
CC(C)N(C)S(=O)(=O)c1ccc(Cl)c(C(=O)O)c1	0%	-8	-2	12%
C=CCn1c(SCC(=O)N2CCCC2)nc2c([nH]c3ccccc32)c1=O	-14%	-7	1	21%
O=[N+]([O-])c1cccc(-c2nc(-c3ccncc3)no2)c1	52%	12	6	134%
CCN(CC)C(=O)CSc1nnc(-c2ccccn2)n1-c1ccccc1OC	-10%	-2	-3	0%
O=C1CCN(Cc2ccc(Br)cc2)CCN1[C@H](CO)Cc1ccccc1	1%	-5	-3	-23%
O=c1nccc(N/N=C/c2ccccc2O)[nH]1	9.3µM*	31	27*	0.83µM*
CCCCCn1nc(C)c(/C=N\NC(=O)c2cc(C)oc2C)c1C	13µM*	44*	18*	-26%
COc1cccc(-c2nnc(-c3ccco3)o2)c1	292%	+	60*	222%
COC(=O)c1ccccc1NC(=O)C(C)n1nc(C)c2c(C)n(-c3ccccc3)nc2c1=O (stereo not drawn)	?	-2	-4	9.3µM*
CC(C)(C)c1ccc(C(=O)NCCC(=O)N2CCC3(CC2)NCCc2[nH]cnc23)cc1	7%	-3	-3	-2%
Clc1ccc(N=NN2CCOCC2)cc1	47%	71*	42*	26%
COc1cccc(Cn2nc3c4cc(F)ccc4n(Cc4ccc(F)cc4)cc-3c2=O)c1	-1%	12	1	1.7µM*
NS(=O)(=O)c1cc2c(cc1C(F)(F)F)N[C@H](Cc1ccccc1)NS2(=O)=O	-13%[12.8 µM]	.	.	-8%[12.8 µM]
SMILES	Pf growth 48h	Shiga inhibitor	CHX counter	Pf growth 96h
CC(NC(=O)C12CC3CC(CC(O)(C3)C1)C2)c1ccccc1 (stereo not drawn)	39%	-13	-1	47%
COc1ccc(-n2cc(-c3ccc(Cl)cc3)[nH]c2=S)cc1	?	13	13*	?
O=C1/C(=C/c2ccccn2)SC(=S)N1c1cccc(O)c1	7%	38*	36*	0%
CCc1ccc(C(=O)NNC(=O)c2c(CC)noc2C)cc1	-17%	.	.	5%
COC(=O)c1ccc(Cn2nc(-c3cc(C)ccc3C)ccc2=O)cc1	13%	-4	-2	32%
COC(=O)c1ccc2nc(C)cc(Nc3ccc(N(C)C)cc3)c2c1	1.7µM*	-13	-3	?
O=C(NCc1cccnc1)C1CC(c2ccc(Cl)c(Cl)c2)=NO1 (stereo not drawn)	2%	30	-3	?
Fc1cccc(Cl)c1CNCc1cccnc1	11%	17	-1	12µM*
Cc1ccsc1/C=C/C1=Cc2c(sc(NC(=O)CSc3n[nH]c(N)n3)c2C#N)C(C)(C)C1	.	-14	-2	8.3µM*
CCCCn1c(SCC(=O)NC2CC2)nc2ccccc2c1=O	75%	-8	-1	-3%
CCCC[C@]12Cc3cc(C#N)ccc3C(O1)c1c(cc(-c3ccccc3)oc1=O)O2	?	i	6	?
